Screening data: PubChem, National Center for Advancing Translational Sciences (NCATS)
TDP1 cell CPT: growth inhibition of DT40 Tdp1-/-;hTDP1 cells with camptothecin (screen for TDP1 inhibitors). Potency, µM (highest dose often 46.2 µM), inactives show top-dose activity change, negative = growth inhibition, usual class: inhibitors. AID 686979. chicken DT40 Tdp1-/-;hTDP1 cells + 20 nM CPT, ATP luminescence, 48 h. 420,000 tested, 12% active; also: nearly all actives have a fitted effect of over 55% in size
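Chicken DT40 Tdp1-/- cells complemented with human TDP1, 400 cells/well, exposed to compounds plus 20 nM camptothecin for at least 48 h at 37 C; viability read as ATP content by CellTiter-Glo luminescence.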
VP16 counter: inhibits Gal4-VP16 luciferase reporter, ROR gamma counter-screen; Potency, µM (highest dose often 53.6 µM), inactives show top-dose activity, negative = inhibition, hits mostly inhibitors; 310,000 tested, 3.5% active; Drosophila S2 Gal4-VP16 UAS-luciferase, luminescence, 20 h;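 also: Gal4-VP16 expression switched on by copper sulfate through the metallothionein promoter; nearly all actives have a fitted effect of over 50% in size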
RORg inh: ROR gamma (mouse) transcription inhibition. P51450. Drosophila S2 Gal4-RORgamma UAS-luciferase reporter, 20 h. Potency, µM (titrated, usually from 53.6 µM), for inactives: at the highest dose activity change, negative = inhibition, actives largely listed as inhibitors. 310,000 tested, 5.4% active; also: nearly all actives have a fitted effect of over 60% in size
Target sequence (P51450 whole entry, looked up, the tested form may be a part): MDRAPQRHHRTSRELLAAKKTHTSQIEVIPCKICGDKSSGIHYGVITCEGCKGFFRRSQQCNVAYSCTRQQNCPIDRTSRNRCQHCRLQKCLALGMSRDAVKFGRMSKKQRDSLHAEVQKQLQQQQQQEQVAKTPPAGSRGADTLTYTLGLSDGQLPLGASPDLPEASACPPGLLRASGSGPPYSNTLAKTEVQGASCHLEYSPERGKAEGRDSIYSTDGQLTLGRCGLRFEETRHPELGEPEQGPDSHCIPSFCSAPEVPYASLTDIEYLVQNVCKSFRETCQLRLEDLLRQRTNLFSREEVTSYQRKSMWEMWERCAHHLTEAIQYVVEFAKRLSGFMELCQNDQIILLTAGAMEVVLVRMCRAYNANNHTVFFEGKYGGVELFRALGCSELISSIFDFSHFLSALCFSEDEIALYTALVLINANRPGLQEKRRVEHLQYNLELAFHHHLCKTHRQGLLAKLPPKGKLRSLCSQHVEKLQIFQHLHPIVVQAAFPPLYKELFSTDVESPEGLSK
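Stable Schneider cell line, Gal4 DNA-binding domain fused to ROR gamma, UAS-luciferase. Cmpd 1 hr RT → CuSO4 700 uM final → 20 hr RT → luciferase reagent 10 min → luminescence.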
DT40 TDP1 no CPT: qHTS for Inhibitors of human tyrosyl-DNA phosphodiesterase 1 (TDP1): qHTS in cells in absence of CPT; DT40 Tdp1-/- hTDP1 cells, no CPT, ATP luminescence, 48 h; Potency, µM (highest dose often 46.2 µM), without a hit: at the highest dose activity change, negative = growth inhibition, actives largely listed as inhibitors; 420,000 tested, 15% active; AID 686978, 2013; also: nearly all actives have a fitted effect of over 55% in size
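Cells were dispensed at 400 per well, compounds added by pin tool, plates incubated ≥48 hr at 37 °C, then CellTiter-Glo added for 30 min at room temperature before luminescence reading. Line: DT40 Tdp1-/- complemented with hTDP1; camptothecin omitted.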
TDP1 inh: TDP1 (human) enzyme inhibition. Q9NUW8. AID 485290. Potency, µM (series often up to 130 µM), inactives show at the top dose activity change, negative = inhibition, most hits filed as inhibitors. 350,000 tested, 0.28% active. recombinant TDP1, AlphaScreen DNA substrate cleavage; also: nearly all actives have a fitted effect of over 40% in size
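Here, a 5' biotin and 3' phosphotyrosine-FITC DNA oligonucleotide reports Tdp1 activity: intact substrate bridges AlphaScreen beads, while cleavage leaves a 3' phosphate and drops signal. All incubations at room temperature.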
An asterisk follows results filed as active; [ ] = remark or other dose. The list is not random: actives were taken first. Their share in the collection is about 19%. Calls follow the shape of the dose curve; as a rule, active = well fitted curve in the direction sought with a large enough effect; inconclusive = small, poorly fitted or top-dose-only effect, or another doubt; inactive = no such curve, though single readings can be large; an effect the other way counts as inactive or inconclusive. % is scaled to controls: 0 for no effect and ±100 for the full control effect; potency is read from the fitted curve at half-maximal effect.

How did COc1ccc(CN2C3CCC2CC(NC(=O)c2cc(OC)c(OC)c(OC)c2)C3)cc1 (stereo not given) do in these assays?
TDP1 cell CPT: -5%; VP16 counter: 8%; RORg inh: -17%[1.91 µM]; DT40 TDP1 no CPT: 21%

What do the screens show for `CC(C)C[C@H](NC(=O)c1[nH]cnc1C(=O)N[C@@H](C)C(=O)OC(C)(C)C)C(=O)OC(C)(C)C`?
TDP1 cell CPT: 18µM*; VP16 counter: inconclusive; RORg inh: 6.3µM*; DT40 TDP1 no CPT: 12µM*; TDP1 inh: 5%

Results for CC1=C/C(=N\NC(=S)NCc2ccccc2)CC1 ?
TDP1 cell CPT: 1.5µM*; VP16 counter: 3.2µM*; RORg inh: 0.56µM*; DT40 TDP1 no CPT: 1.3µM*; TDP1 inh: 0%

Results for CCC1(C)NC(=O)N(/N=C/c2cc(OC)c(O)c(OC)c2)C1=O (stereo not given) ?
TDP1 cell CPT: 6%; VP16 counter: -16%; RORg inh: -13%; DT40 TDP1 no CPT: 2%; TDP1 inh: 0%

What do the screens show for `CC1(C)CC2(CCO1)OC(=O)CC2C(=O)Nc1ccc(Cl)cc1[N+](=O)[O-]` (stereo not given)?
TDP1 cell CPT: inconclusive; VP16 counter: -2%; RORg inh: 1%; DT40 TDP1 no CPT: -1%; TDP1 inh: 0%

What do the screens show for `CC(=O)c1c(C(C)=O)c(C)n(C(c2ccccc2)c2ccccc2)c1C`?
TDP1 cell CPT: inconclusive; VP16 counter: -8%; RORg inh: 3%; DT40 TDP1 no CPT: 21µM*; TDP1 inh: 7%

Results for CCCCCN(C(=O)CCC(=O)OCCOc1cccc(Cl)c1)c1c(N)n(CCCC)c(=O)[nH]c1=O ?
TDP1 cell CPT: inconclusive; DT40 TDP1 no CPT: 13µM*; TDP1 inh: 6%

What do the screens show for `COc1ccc(S(=O)(=O)Nc2cccc(-c3ccc(N4CCCCCC4)nn3)c2)c(OC)c1`?
TDP1 cell CPT: inconclusive; VP16 counter: 27%; RORg inh: inconclusive; DT40 TDP1 no CPT: 29µM*; TDP1 inh: 1%

What do the screens show for `CCN(Cc1ccccc1)C(=O)COC(=O)Cn1cnc2ccccc21`?
TDP1 cell CPT: -27%; VP16 counter: -6%; RORg inh: 16%; DT40 TDP1 no CPT: -18%; TDP1 inh: 3%

Results for O=C(CNC(=S)NC(=O)c1ccc(Br)o1)c1ccccc1 ?
TDP1 cell CPT: 16µM*; VP16 counter: inconclusive; RORg inh: 13µM*; DT40 TDP1 no CPT: inconclusive; TDP1 inh: 0%

What do the screens show for `CCOC(=O)CSc1ccc(-c2nc3ccccc3[nH]2)cn1`?
TDP1 cell CPT: inconclusive; VP16 counter: 6%; RORg inh: 3%; DT40 TDP1 no CPT: inconclusive; TDP1 inh: 2%

Results for CCOC(=O)C1(Cc2cccc(OC)c2)CCN(Cc2cccc(O)c2)CC1 ?
TDP1 cell CPT: -17%; VP16 counter: -4%; RORg inh: -4%; DT40 TDP1 no CPT: inconclusive; TDP1 inh: 7%

How did Cc1ccccc1OCC(=O)N/N=C/c1cc2ccccc2nc1Cl do in these assays?
TDP1 cell CPT: 15µM*; VP16 counter: -8%; RORg inh: 38%; DT40 TDP1 no CPT: 15µM*; TDP1 inh: -1%

What do the screens show for `Cc1c(C(=O)NNC(=O)c2ccccc2O)oc2ccc(Br)cc12`?
TDP1 cell CPT: 21µM*; DT40 TDP1 no CPT: inconclusive

Results for CN(Cc1cnccn1)Cc1nc(Cc2ccccc2F)no1 ?
TDP1 cell CPT: 30%; VP16 counter: 2%; RORg inh: 10%; DT40 TDP1 no CPT: 8%; TDP1 inh: -3%

How did CCOc1ccc(C=Nc2ccc(/C=C/c3ccnc4ccccc34)cc2)cc1OCC do in these assays?
TDP1 cell CPT: 16µM*; DT40 TDP1 no CPT: 10µM*
